Assay outcomes from PubChem.
RGS16-Gao HTS: RGS16-Galphao interaction regulator (human) | 220,000 tested, 0.38% active | binding response (% of control), % at 10 µM | bead-based flow cytometry RGS16-Galphao binding, fluorescence; actives lie on both sides | O15492+P09471 | AID 1441;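 further: Galphao activated by GDP with aluminum fluoride before binding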
RGS4-Gao reg: human RGS4-Galphao interaction regulation; P09471; Multiplexed bead flow cytometry, RGS4-Galphao binding; actives lie on both sides; binding response (% of control), % at 10 µM; 220,000 tested, 0.33% active; AID 1415; in the data active means binding response below about 49% or above about 150%; inactive means in between;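 further: fluorescent Galphao activated with aluminum fluoride binding bead-coupled RGS4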
Target sequence (P09471 whole entry, looked up): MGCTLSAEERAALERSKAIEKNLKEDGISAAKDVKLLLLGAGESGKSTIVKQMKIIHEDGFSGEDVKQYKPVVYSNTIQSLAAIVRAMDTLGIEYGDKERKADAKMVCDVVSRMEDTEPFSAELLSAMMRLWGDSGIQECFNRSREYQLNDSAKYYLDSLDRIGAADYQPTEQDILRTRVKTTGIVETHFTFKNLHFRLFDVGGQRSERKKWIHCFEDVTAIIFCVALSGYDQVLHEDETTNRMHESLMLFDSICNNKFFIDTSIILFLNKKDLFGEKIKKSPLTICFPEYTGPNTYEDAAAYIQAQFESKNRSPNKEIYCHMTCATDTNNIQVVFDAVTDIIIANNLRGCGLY
RGS7-Gao reg: human RGS7-Galphao interaction regulation. 220,000 tested, 0.35% active. Multiplexed bead flow cytometry, RGS7-Galphao binding; actives lie on both sides. binding response (% of control), % at 10 µM. P09471; in the data active means binding response below about 49% or above about 150%; inconclusive means no clear call, values can overlap the other calls; inactive means in between;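 further: fluorescent Galphao held in activated GDP-AlF4 state binding bead-coupled RGS7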
GSH fluor: compound fluoresces at 488/530 nm on GSH beads; GSH beads flow cytometry, compound fluorescence 488/530 nm; stronger effect = higher value; fluorescence (KMESF) at 10 µM; 190,000 tested, 0.25% active; AID 1776; in the data active means fluorescence above about 89;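 further: glutathione beads carrying GST-tagged Bcl family fusion proteins plus one bare bead set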
Avidin bead fluor: compound fluoresces at 488/530 nm on avidin beads. compound fluorescence 488/530 nm, flow cytometry; stronger effect = higher value. fluorescence (KMESF) at 10 µM. 220,000 tested, 0.38% active; in the data active means fluorescence above about 47
RGS8-Gao reg: human RGS8-Galphao interaction regulation; multiplexed bead flow cytometry, RGS8-Galphao binding; actives lie on both sides; response (percent of control binding), % at 10 µM; 220,000 tested, 0.34% active; in the data active means response below about 60% or above about 140%; inactive means in between;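 further: Galphao activated as the GDP aluminium fluoride complex binding bead-coupled RGS8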
RGS-Gao: modulates binding between human RGS4 and Galphao; shares compounds with RGS16-Gao HTS; multiplexed bead flow cytometry, RGS–Galpha-o binding; RGS4–Galpha-o binding response, % at 10 µM; 1,600 tested, 99% active; AID 1504;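 further: fluorescently labeled Galpha-o bound to GDP with aluminium fluoride binding biotinylated RGS beads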
Target sequence (P09471 whole entry, looked up): as above
Target sequence (P49798 whole entry, looked up): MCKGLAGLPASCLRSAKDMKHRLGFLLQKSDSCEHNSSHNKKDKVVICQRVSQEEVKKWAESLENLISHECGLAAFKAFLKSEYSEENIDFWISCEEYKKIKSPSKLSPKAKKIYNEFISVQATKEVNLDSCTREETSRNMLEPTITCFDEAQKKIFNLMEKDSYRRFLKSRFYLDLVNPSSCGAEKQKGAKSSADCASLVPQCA
Avidin counter: counter-screen: compounds disrupting biotin binding to avidin beads | streptavidin beads, fluorescein-biotin binding, flow cytometry | inhibition, % at 10 µM | shares compounds with RGS16-Gao HTS | 1,700 tested, under 10 active;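 active means inhibition above 50%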;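 further: median green fluorescence of gated singlet beads compared with DMSO control wells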
RGS8-Gao confirm: confirmation of regulators of human RGS8-Galphao interaction; shares compounds with RGS16-Gao HTS; bead-based flow cytometry RGS8-Galphao binding, fluorescence; actives lie on both sides; binding response (% of control), % at 10 µM; 1,700 tested, 3% active; AID 1836; in the data active means binding response below about 72% or above about 130%; inactive means in between;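 further: Galphao activated as GDP AlF4 complex before binding bead RGS8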
RGS7-Gao confirm: confirmation of regulators of human RGS7-Galphao interaction; response (percent of control binding), % at 10 µM; bead-based flow cytometry RGS7-Galphao binding; actives lie on both sides; AID 1837; shares compounds with RGS16-Gao HTS; 1,700 tested, 7.8% active; in the data active means response below about 75% or above about 130%; inactive means in between;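 further: fluorescent Galphao activated with GDP and aluminum fluoride binding bead-coupled RGS7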
RGS16-Gao conf: RGS16-Galphao interaction regulation, single point confirmation; shares compounds with RGS16-Gao HTS; bead-based flow cytometry, RGS16-Galphao binding; actives lie on both sides; response (% of control binding), % at 10 µM; 1,700 tested, 4% active; AID 1838; in the data active means response below about 74% or above about 130%; inactive means in between;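 further: Galphao activated as the GDP aluminium fluoride complex binding bead-coupled RGS16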
RGS4-Gao single: RGS4-Galphao interaction regulation, single point confirmation. shares compounds with RGS16-Gao HTS. RGS4-Galphao binding, multiplexed bead flow cytometry; actives lie on both sides. binding response (% of control), % at 10 µM. 1,700 tested, 4% active; in the data active means binding response below about 74% or above about 130%; inactive means in between
RGS19-Gao conf: RGS19-Galphao interaction regulation, single point confirmation; bead-based flow cytometry RGS19-Galphao binding; actives lie on both sides; shares compounds with RGS16-Gao HTS; response (percent of control binding), % at 10 µM; 1,700 tested, 5% active; in the data active means response below about 50% or above about 160%; inactive means in between
Numbers stand for hits; [ ] = remark or other dose. Rows were chosen to be rich in hits. Some 1.2% of all compounds tested hit in one or more screens of this group. Unless noted, how the calls were made is not given here.

How did CCCNC(=O)c1ccc(CN2CCc3ccccc3C2)cc1 do in these assays?
RGS16-Gao HTS: 21; RGS4-Gao reg: 16; RGS7-Gao reg: 22; GSH fluor: inactive; Avidin bead fluor: inactive; RGS8-Gao reg: 34; Avidin counter: inactive; RGS8-Gao confirm: inactive; RGS7-Gao confirm: inactive; RGS16-Gao conf: inactive; RGS4-Gao single: inactive; RGS19-Gao conf: inactive

Results for CC(=O)Cc1nsc(NC(=O)c2ccc(-c3cc(C(F)(F)F)ccc3Cl)o2)n1 ?
RGS16-Gao HTS: inactive; RGS4-Gao reg: inactive; RGS7-Gao reg: inactive; GSH fluor: inactive; Avidin bead fluor: inactive; RGS8-Gao reg: inactive

How did Cc1cc2cc(C)c3nnc(SCC(=O)N4CCCc5ccccc54)n3c2cc1C do in these assays?
RGS16-Gao HTS: inactive; RGS4-Gao reg: inactive; RGS7-Gao reg: inactive; GSH fluor: inactive; Avidin bead fluor: inactive; RGS8-Gao reg: inactive

What do the screens show for `NC(=O)c1cnn(-c2cc(Oc3ccccc3)ncn2)c1N`?
RGS16-Gao HTS: inactive; RGS4-Gao reg: inactive; RGS7-Gao reg: inactive; GSH fluor: inactive; Avidin bead fluor: inactive; RGS8-Gao reg: inactive

What do the screens show for `C=C(C)c1cccc(C(C)(C)NC(=O)NCCCN2CCCC2=O)c1`?
RGS16-Gao HTS: inactive; RGS4-Gao reg: inactive; RGS7-Gao reg: inactive; GSH fluor: inactive; Avidin bead fluor: inactive; RGS8-Gao reg: inactive

Results for CCCn1nc(C(=O)Oc2ccc3c(C)cc(=O)oc3c2)c2ccccc2c1=O ?
RGS16-Gao HTS: inactive; RGS4-Gao reg: inactive; RGS7-Gao reg: inactive; GSH fluor: inactive; Avidin bead fluor: inactive; RGS8-Gao reg: inactive

Results for COc1ccccc1C(=O)NN1C(=O)/C(=C/c2cccn2C)SC1=S ?
Avidin bead fluor: 95; Avidin counter: inactive; RGS8-Gao confirm: inactive; RGS7-Gao confirm: inactive; RGS16-Gao conf: inactive; RGS4-Gao single: inactive; RGS19-Gao conf: inactive

How did O=C(CSc1ncnc2c1oc1ccccc12)Nc1nccs1 do in these assays?
RGS16-Gao HTS: inactive; RGS4-Gao reg: inactive; RGS7-Gao reg: 155[activator]; GSH fluor: inactive; Avidin bead fluor: inactive; RGS8-Gao reg: inactive; RGS-Gao: 146; Avidin counter: inactive; RGS8-Gao confirm: inactive; RGS7-Gao confirm: inactive; RGS16-Gao conf: inactive; RGS4-Gao single: inactive; RGS19-Gao conf: inactive

How did CC(C)(C)c1ccc(-c2nc3n(c(=O)c2C#N)CCS3)cc1 do in these assays?
RGS16-Gao HTS: inactive; RGS4-Gao reg: inactive; RGS7-Gao reg: inactive; GSH fluor: inactive; Avidin bead fluor: inactive; RGS8-Gao reg: inactive

What do the screens show for `CC(=O)Nc1ccc(NC(=O)c2c(C)nn(-c3ccccc3)c2Cl)cc1C`?
RGS16-Gao HTS: inactive; RGS4-Gao reg: inactive; RGS7-Gao reg: inactive; GSH fluor: inactive; Avidin bead fluor: inactive; RGS8-Gao reg: inactive

How did CC(NC(=O)c1ccc(S(=O)(=O)C(F)F)cc1)c1ccccc1 (configuration not stated) do in these assays?
RGS16-Gao HTS: inactive; RGS4-Gao reg: inactive; RGS7-Gao reg: inconclusive; GSH fluor: inactive; Avidin bead fluor: inactive; RGS8-Gao reg: inactive

How did CN1CCN(S(=O)(=O)c2ccc(NC(=S)NC(=O)C(C)(C)C)cc2)CC1 do in these assays?
RGS16-Gao HTS: inactive; RGS4-Gao reg: inactive; RGS7-Gao reg: inactive; GSH fluor: inactive; Avidin bead fluor: inactive; RGS8-Gao reg: inactive

What do the screens show for `COC(=O)[C@@H](NC(=O)Nc1cccc(Br)c1)C(C)C`?
RGS16-Gao HTS: inactive; RGS4-Gao reg: inactive; RGS7-Gao reg: inactive; GSH fluor: inactive; Avidin bead fluor: inactive; RGS8-Gao reg: inactive

How did CN(C)/C=N/c1c(C#N)cnn1-c1ccc(C(F)(F)F)cn1 do in these assays?
RGS16-Gao HTS: -121.6; RGS4-Gao reg: inactive; RGS7-Gao reg: inactive; GSH fluor: inactive; Avidin bead fluor: inactive; RGS8-Gao reg: inactive; RGS-Gao: 60.6; Avidin counter: inactive; RGS8-Gao confirm: inactive; RGS7-Gao confirm: inactive; RGS16-Gao conf: inactive; RGS4-Gao single: inactive; RGS19-Gao conf: inactive

What do the screens show for `CC1(C)NC(=O)N(CC(=O)Nc2nc(-c3ccc(F)cc3)cs2)C1=O`?
RGS16-Gao HTS: inactive; RGS4-Gao reg: inactive; RGS7-Gao reg: 216[activator]; GSH fluor: inactive; Avidin bead fluor: 195; RGS8-Gao reg: inactive; RGS-Gao: 133; Avidin counter: inactive; RGS8-Gao confirm: inactive; RGS7-Gao confirm: 69; RGS16-Gao conf: inactive; RGS4-Gao single: inactive; RGS19-Gao conf: 49

What do the screens show for `O=C(c1cnsn1)N1CCN(c2ccccc2)CC1`?
RGS16-Gao HTS: inactive; RGS4-Gao reg: inactive; RGS7-Gao reg: 248[activator]; GSH fluor: inactive; Avidin bead fluor: 163; RGS8-Gao reg: inactive; RGS-Gao: 118; Avidin counter: inactive; RGS8-Gao confirm: inactive; RGS7-Gao confirm: inactive; RGS16-Gao conf: inactive; RGS4-Gao single: inactive; RGS19-Gao conf: inactive

What do the screens show for `COc1cc(C(=O)N/N=C/c2ccccn2)cc(OC)c1OC`?
RGS16-Gao HTS: 12; RGS4-Gao reg: 20; RGS7-Gao reg: inconclusive; GSH fluor: inactive; Avidin bead fluor: inactive; RGS8-Gao reg: 13; Avidin counter: inactive; RGS8-Gao confirm: inactive; RGS7-Gao confirm: inactive; RGS16-Gao conf: inactive; RGS4-Gao single: inactive; RGS19-Gao conf: inactive

Results for Cc1ccc(NS(=O)(=O)c2ccc(OCC(=O)NCc3cccnc3)cc2)cc1 ?
RGS16-Gao HTS: 23.3; RGS4-Gao reg: inactive; RGS7-Gao reg: inactive; GSH fluor: inactive; Avidin bead fluor: inactive; RGS8-Gao reg: inactive; RGS-Gao: 89.2; Avidin counter: inactive; RGS8-Gao confirm: inactive; RGS7-Gao confirm: inactive; RGS16-Gao conf: inactive; RGS4-Gao single: inactive; RGS19-Gao conf: inactive

What do the screens show for `CCN(CC)C(=O)c1ccc2c3c(cccc13)C(=O)N(CCc1ccc(OC)c(OC)c1)C2=O`?
RGS16-Gao HTS: inactive; RGS4-Gao reg: inactive; RGS7-Gao reg: inactive; GSH fluor: inactive; Avidin bead fluor: inactive; RGS8-Gao reg: inactive
